Hits are enriched below; roughly 15% of the tested compounds scored in any of these assays.
12-LOX inh – ALOX12 (human) lipoxygenase inhibition. 1.1% of 580,000 active. Potency, µM (top dose mostly 108 µM), hits mostly inhibitors. purified 12hLO, xylenol orange hydroperoxide absorbance. P18054
Target sequence (P18054 whole entry, looked up): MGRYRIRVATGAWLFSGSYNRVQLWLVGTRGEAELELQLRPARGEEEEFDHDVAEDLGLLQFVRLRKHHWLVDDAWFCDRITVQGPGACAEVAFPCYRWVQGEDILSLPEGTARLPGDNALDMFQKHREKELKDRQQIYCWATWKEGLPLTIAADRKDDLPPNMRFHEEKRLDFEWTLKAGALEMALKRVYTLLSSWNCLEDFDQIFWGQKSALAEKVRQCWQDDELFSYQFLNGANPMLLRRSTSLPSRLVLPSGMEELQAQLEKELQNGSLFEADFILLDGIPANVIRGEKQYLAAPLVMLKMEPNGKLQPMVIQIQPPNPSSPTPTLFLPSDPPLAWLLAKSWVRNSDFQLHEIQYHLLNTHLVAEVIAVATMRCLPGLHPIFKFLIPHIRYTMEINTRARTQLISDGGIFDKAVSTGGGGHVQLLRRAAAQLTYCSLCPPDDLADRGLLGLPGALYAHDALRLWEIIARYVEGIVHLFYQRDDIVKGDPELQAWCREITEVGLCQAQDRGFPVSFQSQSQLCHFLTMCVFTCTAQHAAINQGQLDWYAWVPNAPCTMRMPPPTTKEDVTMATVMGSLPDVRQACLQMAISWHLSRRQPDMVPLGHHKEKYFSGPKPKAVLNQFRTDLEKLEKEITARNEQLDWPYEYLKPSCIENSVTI
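Hydroperoxide product was detected by ferrous iron/xylenol orange as the 573 to 405 nm absorbance ratio. Arachidonic acid at 40 uM (final) was turned over for 30 min at room temperature by 150 nM human 12hLO, pH 7.0 Hepes buffer, after 15 min compound preincubation.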
Gal4-VP16 FLuc – inhibits Gal4-VP16 luciferase reporter, ROR gamma counter-screen. Drosophila S2 Gal4-VP16 UAS-luciferase, luminescence, 20 h. Potency, µM (top dose mostly 53.6 µM), usual class: inhibitors. 3.5% of 310,000 active;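 also: Gal4-VP16 expression switched on by copper sulfate through the metallothionein promoter; nearly all actives have a fitted effect of over 50% in size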
DT40 TDP1 no CPT – qHTS for Inhibitors of human tyrosyl-DNA phosphodiesterase 1 (TDP1): qHTS in cells in absence of CPT. DT40 Tdp1-/- hTDP1 cells, no CPT, ATP luminescence, 48 h. Potency, µM (series often up to 46.2 µM), actives largely listed as inhibitors. 15% of 420,000 active. AID 686978, 2013; also: nearly all actives have a fitted effect of over 55% in size
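Seeded 400 DT40-hTDP1 cells/well (vehicle DMSO, no 20 nM CPT); pinned compounds; ≥48 hr at 37 °C; CellTiter-Glo luminescence as viability measure.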
ELG1 DNA repair – blocks ELG1-dependent DNA repair in HEK293T cells. 2.3% of 330,000 active. HEK293T ELG1-luciferase reporter, luminescence, 16 h; DNA damage induced by 5-fluorouridine. AID 504467. Potency, µM (top dose mostly 46.1 µM), actives largely listed as inhibitors; also: nearly all actives have a fitted effect of over 55% in size
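HEK293T cells expressing luciferase-tagged ELG1 (2,000/well) received 5-Fluorouridine plus compound or DMSO for 16 hr at 37 °C. Luciferase was read by ONE-Glo luminescence after 30 min at room temperature.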
RORgamma inh – blocks mouse ROR gamma transcriptional activity; Potency, µM (series often up to 53.6 µM), usual class: inhibitors; 5.4% of 310,000 active; Drosophila S2 Gal4-RORgamma UAS-luciferase reporter, 20 h; also: nearly all actives have a fitted effect of over 60% in size
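Stably transfected Drosophila Schneider cells are the test system, with ROR gamma fused to Gal4 and luciferase under UAS control; luminescence is read after 20 hr of 700 uM copper sulfate induction at ambient temperature.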
TDP1 cell CPT – growth inhibition of DT40 Tdp1-/-;hTDP1 cells with camptothecin (screen for TDP1 inhibitors); chicken DT40 Tdp1-/-;hTDP1 cells + 20 nM CPT, ATP luminescence, 48 h; Potency, µM (highest dose often 46.2 µM), usual class: inhibitors; 12% of 420,000 active; also: nearly all actives have a fitted effect of over 55% in size
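Cell growth measured by CellTiter-Glo luminescence after a minimum 48 h, 37 C compound exposure with 20 nM CPT in Tdp1-knockout DT40 cells stably expressing hTDP1, seeded 400/well; qHTS titration format.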
Numbers stand for hits; n = inactive; u = inconclusive; x = no result shown; [ ] = dose if it differs, or a comment. Calls follow the shape of the dose curve; as a rule, active = well fitted curve in the direction sought with a large enough effect; inconclusive = small, poorly fitted or top-dose-only effect, or another doubt; inactive = no such curve, though single readings can be large; an effect the other way counts as inactive or inconclusive.

SMILES | 12-LOX inh | Gal4-VP16 FLuc | DT40 TDP1 no CPT | ELG1 DNA repair | RORgamma inh | TDP1 cell CPT
CCN(CCCNC(=O)c1cc2c(=O)n(C)c3ccccc3c2s1)c1ccccc1 | n | x | 15µM | x | x | u
O=[N+]([O-])c1ccc(C2Nc3cccc4cccc(c34)N2)cc1 | 39.8µM | n | n | u | n | n
Cc1c(NCC(=O)Nc2ccccc2C(C)C)cccc1C(=O)N1CCc2sccc2C1 | n | x | x | x | x | x
O=C(NCc1nnc2cc(-c3nc(C4CC4)no3)ccn12)C1CCCCC1 | n | x | x | x | x | x
COc1cccc(Cn2c(=O)n(-c3ccc(Br)cc3F)c(=O)c3sc4ccccc4c32)c1 | n | x | u | x | x | 9.2µM
CN(CC(=O)Nc1cccc(F)c1)C(=O)CCc1ncc(-c2ccccc2)o1 | n | x | x | x | x | x
CC(C)CN1C(=O)c2cccn2CC1C(=O)NCc1ccc(Cl)cc1 (configuration not stated) | n | x | x | x | x | x
CCNc1nc(NCC)nc(-n2nc(C)cc2C)n1 | n | 2.2µM | 2.6µM | u | 0.71µM | 2.3µM
COc1ccc(OC)c(-c2cc(C(=O)NCCN3CCOCC3)no2)c1 | n | n | n | n | n | n
O=C(CC1C=CCC1)N(Cc1ccncc1)C1CC1 (configuration not stated) | n | x | x | x | x | x
CC(C)(C)OC(=O)N1CCC(NC(=O)c2nc[nH]c2C(=O)N2CCc3ccccc3C2)CC1 | n | x | n | n | x | u
CN1CCN(C(=O)c2cccc(S(=O)(=O)N3CCCCC3)c2)CC1 | n | n | n | n | n | n
Cc1[nH]nc2c1C1(C(=O)N(Cc3ccc(Cl)cc3)c3ccccc31)C(C#N)=C(N)O2 (configuration not stated) | u | u | 26µM | n | u | 23µM
COc1cc(OC)cc(C(=O)NCc2ccc3[nH]c(C)cc3c2)c1 | n | n | n | n | n | n
Cc1occc(=O)c1OCc1ccc(Cl)cc1Cl | n | n | n | n | n | n
O=C(C1COc2ccccc2C1)N1CCC(Cc2noc(C3CC3)n2)CC1 (configuration not stated) | n | x | x | x | x | x
O=C(Cc1c[nH]c2ccccc12)N1CC2CC(C1)[C@H]1CCCC(=O)N1C2 (some centres not stated) | n | x | x | x | x | x
Cc1[nH]c(SCC(=O)NCCc2ccc3c(c2)OCCO3)nc1Cc1ccccc1 | n | x | x | x | x | x
CCOc1cc(C(=O)Nc2ccc(-c3nc4ccccc4s3)cc2Cl)cc(OCC)c1OCC | n | x | 23µM | x | x | u
COc1cc(NC(=O)c2nnn(Cc3ccc(F)cc3)c2N)cc(OC)c1 | n | x | n | x | x | u
Cc1ccc(-c2csc3ncnc(N4CCN(c5ccccc5O)CC4)c23)cc1 | n | n | 15µM | 5.8µM | n | u
O=C(CSc1ccc2c(c1)OCCCO2)NCc1ccc2c(c1)OCO2 | n | x | x | x | x | x
COc1ccc(CCNC(=O)Nc2ccc3c(c2)c(=O)n(C)n3Cc2ccc(Cl)cc2)cc1OC | u | x | u | x | x | 8.2µM
Cn1ccnc1SCC(=O)N1CCc2ccccc21 | n | u | n | u | n | n
COc1cccc(/C=N/NC(=O)c2nc(-c3ccccc3)cc(-c3ccccc3)n2)c1O | n | n | 9.2µM | u | n | 12µM
SMILES | 12-LOX inh | Gal4-VP16 FLuc | DT40 TDP1 no CPT | ELG1 DNA repair | RORgamma inh | TDP1 cell CPT
CCC(=O)N1c2ccc(S(=O)(=O)CCC(=O)N3CCN(c4ccc(F)cc4)CC3)cc2CC1C (configuration not stated) | n | x | 13µM | x | x | 14.6µM
O=C1CC(c2ccccc2F)c2cc3c(cc2N1)CCC3 (configuration not stated) | n | n | 4.6µM | n | n | 3.3µM
COc1ccc(OC)c(NC(=O)CN(c2ccc(OC)c(Cl)c2)S(C)(=O)=O)c1 | n | n | u | n | n | n
COc1ccccc1CN(C(=O)CCl)C(C(=O)NC1CCCCC1)c1ccncc1 (configuration not stated) | x | n | n | n | n[10 µM] | n
O=C(Nc1nc2ccc(Cl)cc2s1)C1CC1 | u | x | u | x | x | n
CC(O)(CS(=O)(=O)Cc1ccc(Cl)cc1)C(=O)Nc1cccc(C(F)(F)F)c1 (configuration not stated) | 3.2µM | n | u | n | u | n

Assay outcomes as filed in PubChem BioAssay.
